Screening data from PubChem BioAssay.
Compounds with a hit are over-represented: about 19% of the library has one in this group of screens.
DT40 TDP1 CPT = DT40-hTDP1 cell growth loss with CPT; chicken DT40 Tdp1-/-;hTDP1 cells + 20 nM CPT, ATP luminescence, 48 h; Potency, µM (top dose mostly 46.2 µM), most hits filed as inhibitors; 420,000 tested, 12% active; AID 686979; note: nearly all actives have a fitted effect of over 55% in size
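Cell growth measured by CellTiter-Glo luminescence after a minimum 48 h, 37 C compound exposure with 20 nM CPT in Tdp1-knockout DT40 cells stably expressing hTDP1, seeded 400/well; qHTS titration format.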
TDP1 cell noCPT = qHTS for Inhibitors of human tyrosyl-DNA phosphodiesterase 1 (TDP1): qHTS in cells in absence of CPT; DT40 Tdp1-/- hTDP1 cells, no CPT, ATP luminescence, 48 h; Potency, µM (titrated, usually from 46.2 µM), usual class: inhibitors; 420,000 tested, 15% active; AID 686978, 2013; note: nearly all actives have a fitted effect of over 55% in size
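DT40 Tdp1-/-;hTDP1 cells, no CPT (DMSO vehicle only), 400 cells/well; compounds pin-transferred; ≥48 hr, 37 °C; CellTiter-Glo 30 min RT dark, luminescence read.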
TDP1 block = TDP1 (human) enzyme inhibition | recombinant TDP1, AlphaScreen DNA substrate cleavage | 350,000 tested, 0.28% active | Potency, µM (series often up to 130 µM), usual class: inhibitors | AID 485290 | Q9NUW8; note: nearly all actives have a fitted effect of over 40% in size
Target sequence (Q9NUW8 whole entry, looked up): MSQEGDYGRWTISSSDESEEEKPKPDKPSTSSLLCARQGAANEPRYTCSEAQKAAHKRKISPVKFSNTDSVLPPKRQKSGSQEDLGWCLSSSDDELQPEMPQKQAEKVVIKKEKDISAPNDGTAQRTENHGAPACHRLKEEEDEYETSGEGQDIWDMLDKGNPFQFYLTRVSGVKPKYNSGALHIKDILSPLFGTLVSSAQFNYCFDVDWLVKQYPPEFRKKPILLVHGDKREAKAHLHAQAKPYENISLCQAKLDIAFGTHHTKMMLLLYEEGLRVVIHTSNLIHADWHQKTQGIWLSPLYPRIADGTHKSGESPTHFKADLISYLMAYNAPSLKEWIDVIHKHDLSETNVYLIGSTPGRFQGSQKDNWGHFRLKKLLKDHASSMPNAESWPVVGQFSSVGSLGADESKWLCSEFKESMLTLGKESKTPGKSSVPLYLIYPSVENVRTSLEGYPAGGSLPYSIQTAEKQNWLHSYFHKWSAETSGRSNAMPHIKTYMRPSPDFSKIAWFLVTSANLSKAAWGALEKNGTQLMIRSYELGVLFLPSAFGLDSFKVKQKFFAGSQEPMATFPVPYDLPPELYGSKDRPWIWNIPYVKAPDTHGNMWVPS
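Recombinant human Tdp1 (E. coli-expressed, 1 nM final) preincubated with compounds 15 min at room temperature, then 5'-biotin/3'-phosphotyrosine-FITC DNA substrate (15 nM final) added for 5 min. AlphaScreen beads (10 ug/ml final) added 10 min; cleavage lowers signal.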
RORg inh = ROR gamma (mouse) transcription inhibition; Potency, µM (titrated, usually from 53.6 µM), most hits filed as inhibitors; AID 2551; 310,000 tested, 5.4% active; Drosophila S2 Gal4-RORgamma UAS-luciferase reporter, 20 h; P51450; note: nearly all actives have a fitted effect of over 60% in size
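Compounds are pin-transferred onto Drosophila Schneider cells expressing a copper-inducible Gal4–ROR gamma transactivation domain fusion. After 1 hr, copper sulfate is added to 700 uM final; luciferase is read 20 hr later.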
VP16 counter = Gal4-VP16 reporter inhibition counter-screen. Drosophila S2 Gal4-VP16 UAS-luciferase, luminescence, 20 h. Potency, µM (highest dose often 53.6 µM), hits mostly inhibitors. AID 2546. 310,000 tested, 3.5% active;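 note: Gal4-VP16 expression switched on by copper sulfate through the metallothionein promoter; nearly all actives have a fitted effect of over 50% in size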
Each line names hits and unclear results; the compound was inactive in the other large screens; ! = not active in a repeat. Calls come from the whole dose curve; as a rule, active = well fitted curve in the direction sought with a large enough effect; inconclusive = small, poorly fitted or top-dose-only effect, or another doubt; inactive = no such curve, though single readings can be large; an effect the other way counts as inactive or inconclusive.

C=CCn1c(=O)c2ccccc2n2c(SCC(=O)NC(C)C)nnc12	none (no result: TDP1 block)
Cc1oc(-c2ccccc2Cl)nc1CS(=O)CC(=O)N1CCN(c2cccc(C(F)(F)F)c2)CC1 (stereo not given)	DT40 TDP1 CPT 9.2µM, TDP1 cell noCPT 13µM (no result: RORg inh, VP16 counter)
COc1ccc(N2CCN(C(=O)CSc3n[nH]c(-c4ccccc4)n3)CC2)cc1	DT40 TDP1 CPT inconclusive, TDP1 cell noCPT inconclusive (no result: RORg inh, VP16 counter)
Cc1ccc(NS(=O)(=O)c2cccc(C(=O)NCC(c3cccs3)N(C)C)c2)cc1 (stereo not given)	DT40 TDP1 CPT 16.4µM, TDP1 cell noCPT inconclusive
C[C@H](CO)N1C[C@H](C)[C@H](CN(C)C(=O)Nc2ccc(F)cc2)Oc2ccc(NC(=O)NC3CCCCC3)cc2CC1=O	DT40 TDP1 CPT inconclusive (no result: RORg inh, VP16 counter)
COc1cccc(CN2CCN(C(c3ccccc3)c3ccccc3)CC2)c1O	DT40 TDP1 CPT inconclusive, TDP1 cell noCPT 20.6µM
CCOc1ccc(-c2csc(NC(=O)CSC3=NC(=O)CN3C(C)=O)n2)c2ccccc12	RORg inh 11µM, VP16 counter 7.9µM
CCOC(=O)[C@]12CCCC=C1N(Cc1ccc3c(c1)OCO3)C(=O)[C@H](CC(=O)NCCCOC)C2	none (no result: TDP1 block, RORg inh, VP16 counter)
COC(=O)c1cc(C(=O)N2CCN(c3ncccn3)CC2)cc([N+](=O)[O-])c1	none
Cc1ccc(C(=O)N2CCCC(C(=O)Nc3cccc(-c4ccc(F)cc4)c3)C2)cn1 (stereo not given)	DT40 TDP1 CPT 16µM, TDP1 cell noCPT 8.2µM
COc1cccc(OC)c1C(=O)Nc1ccc(N2CCCC2)cc1	none (no result: TDP1 block)
CCOC(=O)C[C@@H](C(=O)OCC)[C@@H]1CCCCC1=O	none (no result: DT40 TDP1 CPT, TDP1 cell noCPT)
Cc1ccc(C(=O)NC(=S)NCC2CCCO2)cc1Br (stereo not given)	DT40 TDP1 CPT inconclusive, TDP1 cell noCPT 29µM, RORg inh 5µM, VP16 counter inconclusive
Cc1ccc2c(CN3CCCCC3C)cc(=O)oc2c1 (stereo not given)	none (no result: TDP1 block)
Cc1cccc(NC(=O)CC2c3ccccc3Oc3ccccc32)c1	VP16 counter inconclusive
CCOc1ccc(C(=O)Nc2cccc(OCc3cc(=O)n4ccccc4n3)c2)cc1	none (no result: RORg inh, VP16 counter)
Cc1cccc(OCC(O)Cn2c(N3CCCCC3)nc3c2c(=O)n(C)c(=O)n3C)c1 (stereo not given)	DT40 TDP1 CPT inconclusive, TDP1 cell noCPT 16µM (no result: TDP1 block)
O=C(CSc1nccn1-c1cccc(Cl)c1)NC1CCCC1	TDP1 cell noCPT 20.6µM
Cc1ccccc1-c1nc(CN2CCCC(C(=O)NCc3ccc(Cl)cc3)C2)c(C)o1 (stereo not given)	TDP1 cell noCPT inconclusive (no result: RORg inh, VP16 counter)
Cc1ccc(SCc2nc(-c3ccc(C(=O)NCCc4ccc(Cl)cc4)cc3)oc2C)cc1	DT40 TDP1 CPT inconclusive, TDP1 cell noCPT inconclusive (no result: RORg inh, VP16 counter)
CCOC(=O)c1ccc(NS(=O)(=O)CC)cc1	TDP1 cell noCPT inconclusive
CCOC(=O)C1CCCN(CC(=O)c2c[nH]c3ccc(C)cc23)C1 (stereo not given)	DT40 TDP1 CPT inconclusive, TDP1 cell noCPT inconclusive
CCn1c(C(=O)N2CCCC(C(=O)N3CCN(c4cc(C)ccc4C)CC3)C2)cc2sccc21 (stereo not given)	DT40 TDP1 CPT inconclusive, TDP1 cell noCPT 13µM (no result: RORg inh, VP16 counter)
Cc1ccc(C(=O)N/N=C/c2cn(Cc3ccccc3)c3ccccc23)cn1	DT40 TDP1 CPT inconclusive, TDP1 cell noCPT 21µM, RORg inh inconclusive, VP16 counter inconclusive
CCCCOc1cccc(C(=O)O)c1	none
COc1ccc(NC(=O)N2CCc3ccccc3C2)cc1OC	none
COc1ccc(CN2C(=O)c3ccccc3C(/C=N/OCc3ccc(Cl)cc3)C2=O)cc1 (stereo not given)	DT40 TDP1 CPT 13µM, TDP1 cell noCPT 12µM
Cc1cc(C)cc(CN2CCC(Oc3ccc(C(=O)N4CCCC4)cc3)CC2)c1	DT40 TDP1 CPT 20.6µM, TDP1 cell noCPT 23.1µM (no result: TDP1 block)
COC(=O)C1CC(O)CN1C(=O)NC1CCCCC1 (stereo not given)	TDP1 cell noCPT inconclusive
Cc1ccc(-c2c(C(=O)N3CCN(c4ccc(F)cc4)CC3)oc(=O)c3ccccc23)cc1	DT40 TDP1 CPT inconclusive, TDP1 cell noCPT inconclusive (no result: RORg inh, VP16 counter)
CC(=O)c1ccc(N2CCN(S(=O)(=O)c3ccc(-c4cnc(C5CC5)o4)cc3)CC2)cc1	DT40 TDP1 CPT 3.26µM, TDP1 cell noCPT inconclusive
O=C(Nc1cccc(Oc2ccccc2)c1)c1ccc(-n2cncn2)c2ccoc12	DT40 TDP1 CPT 18µM, TDP1 cell noCPT inconclusive (no result: TDP1 block, RORg inh, VP16 counter)
C=C1NN(CC2CC2)C(=O)N1c1ccc(OCc2ccccc2)cc1	DT40 TDP1 CPT inconclusive, TDP1 cell noCPT 13µM (no result: TDP1 block, RORg inh, VP16 counter)
